{
  "source": "the supplement of paper PMC10338343",
  "key": {"[1]": {"test_system": "MILI (PIWIL2) piRISC loaded with piRNA #1 (26 nt)", "assay": "pre-steady-state target cleavage rate (min^-1); guide: piRNA #1 5'p-UGAGGUAGUAGGUUGUAUAGUAUCCA; higher = faster piRNA-guided slicing of the target", "conditions": "auxiliary factor: 500 nM mouse GTSF1", "in_short": "(§1)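 A transcribed, DNA-blocked target RNA library (0.1 nM) and 1 nM active affinity-purified piRISC bearing one synthetic guide were incubated in HEPES–potassium acetate buffer at 33 °C for 0–8 or 0–960 min, either with or without 500 nM GTSF1 partner protein. Uncleaved targets were sequenced, normalised to depth and to weakly complementary targets, and pooled over three trials, with k3 capped at 0.0001 min^-1. The pre-steady-state cleavage rate was derived with a burst-and-steady-state fit.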"}, "[2]": {"test_system": "EfPiwi piRISC loaded with piRNA #1 (26 nt)", "assay": "pre-steady-state target cleavage rate (min^-1); auxiliary factor: 500 nM Ephydatia muelleri Gtsf1; guide: piRNA #1 5'p-UGAGGUAGUAGGUUGUAUAGUAUCCA; MIWI and MILI are mouse PIWI proteins and EfPiwi is from a freshwater sponge; tags in brackets are library labels; higher = faster piRNA-guided slicing of the target", "in_short": "as §1"}},
  "note": "± gives the standard deviation.",
  "data": [
    {"sequence": "GGAGAGGAUACUAUACAACCAACUACCACA", "values": [
      {"measurement": "pre-steady-state target cleavage rate", "setting": "[1]", "value": "0.0058 ± 0.0018"},
      {"measurement": "pre-steady-state target cleavage rate", "setting": "[2]", "value": "0.00388 ± 0.0019"}
    ]},
    {"sequence": "GGAGACCAUACUAUACAACGUACUACCACA", "values": [
      {"measurement": "pre-steady-state target cleavage rate", "setting": "[1]", "value": "0.0309 ± 0.0064"},
      {"measurement": "pre-steady-state target cleavage rate", "setting": "[2]", "value": "0.00321 ± 0.0029"}
    ]},
    {"sequence": "GGAGUGGAUACUAUUCUACCUACUACCUCA", "values": [
      {"measurement": "pre-steady-state target cleavage rate", "setting": "[1]", "value": "0.19 ± 0.011"},
      {"measurement": "pre-steady-state target cleavage rate", "setting": "[2]", "value": "0.00571 ± 0.0035"}
    ]},
    {"sequence": "GGAGUGGAUACUAUACAACCUACUACCUCC [g2:g26:cont:t1C]", "values": [
      {"measurement": "pre-steady-state target cleavage rate", "setting": "[1]", "value": "0.188 ± 0.0099"},
      {"measurement": "pre-steady-state target cleavage rate", "setting": "[2]", "value": "0.105 ± 0.037"}
    ]},
    {"sequence": "GGAGACCUUACGUAUACAACCUACUACCUCA", "values": [
      {"measurement": "pre-steady-state target cleavage rate", "setting": "[1]", "value": "0.0406 ± 0.0063"},
      {"measurement": "pre-steady-state target cleavage rate", "setting": "[2]", "value": "0.00861 ± 0.0055"}
    ]},
    {"sequence": "GGAGACCAUACUAUAUCAACCUACUACCUCA", "values": [
      {"measurement": "pre-steady-state target cleavage rate", "setting": "[1]", "value": "0.0898 ± 0.011"},
      {"measurement": "pre-steady-state target cleavage rate", "setting": "[2]", "value": "0.0136 ± 0.0068"}
    ]},
    {"sequence": "GGAGACCAAUGUAUACAACCUACUACCUCA", "values": [
      {"measurement": "pre-steady-state target cleavage rate", "setting": "[1]", "value": "0.0592 ± 0.01"},
      {"measurement": "pre-steady-state target cleavage rate", "setting": "[2]", "value": "0.0133 ± 0.0056"}
    ]},
    {"sequence": "GGAGUGGAUACUAUACUACCUACUACCUGA", "values": [
      {"measurement": "pre-steady-state target cleavage rate", "setting": "[1]", "value": "0.104 ± 0.013"},
      {"measurement": "pre-steady-state target cleavage rate", "setting": "[2]", "value": "0.00352 ± 0.0018"}
    ]},
    {"sequence": "GGAGACCAUACUAUUCAACCUACUACGUCA", "values": [
      {"measurement": "pre-steady-state target cleavage rate", "setting": "[1]", "value": "0.0881 ± 0.013"},
      {"measurement": "pre-steady-state target cleavage rate", "setting": "[2]", "value": "0.00376 ± 0.0034"}
    ]},
    {"sequence": "GGAGACCUAUGUCAUACAACCUACUACCUCA", "values": [
      {"measurement": "pre-steady-state target cleavage rate", "setting": "[1]", "value": "0.0265 ± 0.008"},
      {"measurement": "pre-steady-state target cleavage rate", "setting": "[2]", "value": "0.00679 ± 0.0034"}
    ]},
    {"sequence": "GGAGUGGUACUAUACAACCUACUACCUCA", "values": [
      {"measurement": "pre-steady-state target cleavage rate", "setting": "[1]", "value": "0.148 ± 0.0098"},
      {"measurement": "pre-steady-state target cleavage rate", "setting": "[2]", "value": "0.00812 ± 0.0044"}
    ]},
    {"sequence": "GGAGUGGAUACUAUUCAACCUACUACGUCA", "values": [
      {"measurement": "pre-steady-state target cleavage rate", "setting": "[1]", "value": "0.0439 ± 0.0069"},
      {"measurement": "pre-steady-state target cleavage rate", "setting": "[2]", "value": "0.00281 ± 0.0015"}
    ]},
    {"sequence": "GGAGACCUUACUAUACAACCUACGACCUCA", "values": [
      {"measurement": "pre-steady-state target cleavage rate", "setting": "[1]", "value": "0.113 ± 0.012"},
      {"measurement": "pre-steady-state target cleavage rate", "setting": "[2]", "value": "0.00282 ± 0.0024"}
    ]},
    {"sequence": "GGAGACGAUACUAUUCAACCUACUAGCUCA", "values": [
      {"measurement": "pre-steady-state target cleavage rate", "setting": "[1]", "value": "0.0651 ± 0.01"},
      {"measurement": "pre-steady-state target cleavage rate", "setting": "[2]", "value": "0.0042 ± 0.002"}
    ]},
    {"sequence": "GGAGUGGAUACUAUACAACCUACUACCUCG [g2:g26:cont:t1G]", "values": [
      {"measurement": "pre-steady-state target cleavage rate", "setting": "[1]", "value": "0.164 ± 0.011"},
      {"measurement": "pre-steady-state target cleavage rate", "setting": "[2]", "value": "0.0718 ± 0.025"}
    ]},
    {"sequence": "GGAGACGAUACUAUACAACCAACUACCUGA", "values": [
      {"measurement": "pre-steady-state target cleavage rate", "setting": "[1]", "value": "0.00533 ± 0.0024"},
      {"measurement": "pre-steady-state target cleavage rate", "setting": "[2]", "value": "0.00427 ± 0.0022"}
    ]},
    {"sequence": "GGAGUGGAUAGUUUACAACCUACUACCUCA", "values": [
      {"measurement": "pre-steady-state target cleavage rate", "setting": "[1]", "value": "0.11 ± 0.0082"},
      {"measurement": "pre-steady-state target cleavage rate", "setting": "[2]", "value": "0.00446 ± 0.0033"}
    ]},
    {"sequence": "GGAGACGAUACUAUACAAGGUACUACCUCA", "values": [
      {"measurement": "pre-steady-state target cleavage rate", "setting": "[1]", "value": "0.0884 ± 0.013"},
      {"measurement": "pre-steady-state target cleavage rate", "setting": "[2]", "value": "0.00393 ± 0.0023"}
    ]},
    {"sequence": "GGAGACCAUACUAUACAACCUGCUACCUCA", "values": [
      {"measurement": "pre-steady-state target cleavage rate", "setting": "[1]", "value": "0.0337 ± 0.0076"},
      {"measurement": "pre-steady-state target cleavage rate", "setting": "[2]", "value": "0.0759 ± 0.029"}
    ]},
    {"sequence": "GGAGACCUAUCUAUACAACCUACAACCUCA", "values": [
      {"measurement": "pre-steady-state target cleavage rate", "setting": "[1]", "value": "0.0886 ± 0.013"},
      {"measurement": "pre-steady-state target cleavage rate", "setting": "[2]", "value": "0.00366 ± 0.0032"}
    ]},
    {"sequence": "GGAGACCUCACUAUACAACCUACUACCUCA", "values": [
      {"measurement": "pre-steady-state target cleavage rate", "setting": "[1]", "value": "0.252 ± 0.029"},
      {"measurement": "pre-steady-state target cleavage rate", "setting": "[2]", "value": "0.0184 ± 0.0086"}
    ]},
    {"sequence": "GGAGAGGAUACUAUACAACCUACUACGUCA", "values": [
      {"measurement": "pre-steady-state target cleavage rate", "setting": "[1]", "value": "0.058 ± 0.0086"},
      {"measurement": "pre-steady-state target cleavage rate", "setting": "[2]", "value": "0.00636 ± 0.0029"}
    ]},
    {"sequence": "GGAGACCUUACUAUACAACCUAUUACCUCA", "values": [
      {"measurement": "pre-steady-state target cleavage rate", "setting": "[1]", "value": "0.226 ± 0.019"},
      {"measurement": "pre-steady-state target cleavage rate", "setting": "[2]", "value": "0.0052 ± 0.0025"}
    ]},
    {"sequence": "GGAGUCGAUACUAUACUACCUACUACCUCA", "values": [
      {"measurement": "pre-steady-state target cleavage rate", "setting": "[1]", "value": "0.19 ± 0.012"},
      {"measurement": "pre-steady-state target cleavage rate", "setting": "[2]", "value": "0.00591 ± 0.0029"}
    ]},
    {"sequence": "GGAGAGGAUACUAUACAACGUACUACCACA", "values": [
      {"measurement": "pre-steady-state target cleavage rate", "setting": "[1]", "value": "0.0287 ± 0.0041"},
      {"measurement": "pre-steady-state target cleavage rate", "setting": "[2]", "value": "0.00287 ± 0.0018"}
    ]},
    {"sequence": "GGAGACCUUACUAUACAAGCUACUACCUCA", "values": [
      {"measurement": "pre-steady-state target cleavage rate", "setting": "[1]", "value": "0.225 ± 0.015"},
      {"measurement": "pre-steady-state target cleavage rate", "setting": "[2]", "value": "0.00386 ± 0.002"}
    ]},
    {"sequence": "GGAGUGGUUACUAUACAACCAACUACCUCA", "values": [
      {"measurement": "pre-steady-state target cleavage rate", "setting": "[1]", "value": "0.00796 ± 0.0019"},
      {"measurement": "pre-steady-state target cleavage rate", "setting": "[2]", "value": "0.0036 ± 0.0014"}
    ]},
    {"sequence": "GGAGUGGAUAGUAUACAACCUACAACCUCA", "values": [
      {"measurement": "pre-steady-state target cleavage rate", "setting": "[1]", "value": "0.0845 ± 0.011"},
      {"measurement": "pre-steady-state target cleavage rate", "setting": "[2]", "value": "0.00254 ± 0.0017"}
    ]},
    {"sequence": "GGAGUGCAUACUAUACAACCUACUAGCUCA", "values": [
      {"measurement": "pre-steady-state target cleavage rate", "setting": "[1]", "value": "0.0656 ± 0.0098"},
      {"measurement": "pre-steady-state target cleavage rate", "setting": "[2]", "value": "0.00282 ± 0.0024"}
    ]},
    {"sequence": "GGAGUGGAUACUAUACAUCCUACUACCACA", "values": [
      {"measurement": "pre-steady-state target cleavage rate", "setting": "[1]", "value": "0.108 ± 0.014"},
      {"measurement": "pre-steady-state target cleavage rate", "setting": "[2]", "value": "0.00415 ± 0.0017"}
    ]}
  ]
}
